The values that follow come from PubChem BioAssay (NCATS).

Experiment [1] concerns the target Glutathione peroxidase 1 (Homo sapiens) (UniProt P07203). The experiment is described as follows: Primary qHTS Assay for Inhibitors of Recombinant Selenoprotein Glutathione Peroxidase 1 (GPX1) (AID 1845191). Further: nearly all actives have a fitted effect of over 65% in size. Put shortly: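 10 nM GPX1 + cpd, 30 min RT; start w/ 1 mM GSH, 0.5 mM cumene hydroperoxide, 0.5 mM NADPH, 100 nM GR, 0.01% BSA; buffer 50 mM Tris-HCl pH 7.5, 2 mM EDTA, 150 mM NaCl; Fl 340/450, 0 & 15 min.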
(Quantitative high-throughput screening tests each substance at several concentrations.)

Experiment [2] deals with Phospholipid hydroperoxide glutathione peroxidase GPX4 (Homo sapiens) (UniProt P36969). The experiment is described as follows: Primary qHTS Assay for Inhibitors of Recombinant Selenoprotein Glutathione Peroxidase 4 (GPX4) (AID 1845192). Further: nearly all actives have a fitted effect of over 65% in size. Put shortly:
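NADPH consumption, followed by fluorescence at 340/450 nm between 0 and 15 min, reports GPX4 activity via coupled glutathione reductase (100 nM). Enzyme 200 nM was pre-exposed to compound 30 min; 0.5 mM cumene hydroperoxide and 1 mM GSH served as substrates.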

Experiment [3] deals with Luciferin 4-monooxygenase (Photinus pyralis) (UniProt P08659). Nature of the experiment: Primary firefly luciferase (FLuc) qHTS assay for identification of artifact compounds. (AID 1845220). Further: nearly all actives have a fitted effect of over 60% in size. Further: potency means the concentration at half of the fitted maximal effect. In short, it runs like this: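 Cell-free, 1536-well qHTS. Buffer pH 7.6 with 0.01% Tween-20 and 0.05% BSA; 10 uM D-luciferin, 10 uM ATP; 10 nM P. pyralis luciferase; luminescence after 5 min.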

The nature of experiment [4]: Primary fluorescence-based thiol-reactive (MSTI) qHTS assay for identification of artifact compounds. (AID 1845221). Further: nearly all actives have a fitted effect of over 65% in size. Further: potency means the concentration at half of the fitted maximal effect.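 On activity change, negative = thiol reactive: series mostly up to about 54 µM; thiol-reactive compounds lower the probe fluorescence signal.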 In short, it runs like this:
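Thiol-reactive compounds detected by quenching of 4 uM MSTI fluorescence (525/598 nm) after 1 h room-temperature dark incubation in PBS pH 7.4, 2% DMSO. qHTS titration; percent inhibition Hill-fitted against Acetyl-MSTI/MSTI controls.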

Experiment [5] concerns Nanoluciferase (engineered Oplophorus gracilirostris luciferase). The experiment is described as follows: Primary Nanoluciferase (NLuc) qHTS assay for identification of artifact compounds. (AID 1845222).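 Further: series mostly up to about 54 µM; 0% = DMSO and -100% = no enzyme.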 In short, it runs like this: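 Compounds are pinned into diluted (1:55) conditioned medium of NLuc-expressing S16 cells and held 15 min at room temperature protected from light. Nano-Glo substrate follows, and luminescence is read 5 min later.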

Experiment [6] can be described thus: Primary redox qHTS assay for identification of artifact compounds. (AID 1845223). Further: potency means the concentration at half of the fitted maximal effect. Put shortly:
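Amplex Red (25 uM) and HRP (250 mU/mL) in HBSS, with compounds for 15 min, then 250 uM DTT for 30 min, room temperature, dark. Fluorescence 525/598 nm read; normalized to DMSO and 10 uM DA3003; Hill fit.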

Values without a mark were called inactive. Records with an inconclusive call do not appear. Active and inactive are the calls of the source. The call rests on the fitted dose curve; in most records, active means well fitted curve in the direction sought with a large enough effect; inconclusive means small, poorly fitted or top-dose-only effect, or another doubt; inactive means no such curve, though single readings can be large; an effect the other way counts as inactive or inconclusive.

Phospholipid hydroperoxide glutathione peroxidase GPX4 (Homo sapiens), sequence (P36969 whole entry, looked up): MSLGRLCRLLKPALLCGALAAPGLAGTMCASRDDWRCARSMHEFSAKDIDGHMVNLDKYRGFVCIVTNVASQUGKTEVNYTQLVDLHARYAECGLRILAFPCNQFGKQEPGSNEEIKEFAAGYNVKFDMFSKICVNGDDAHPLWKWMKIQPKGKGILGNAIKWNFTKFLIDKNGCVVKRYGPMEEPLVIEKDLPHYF
Glutathione peroxidase 1 (Homo sapiens), sequence (P07203 whole entry, looked up): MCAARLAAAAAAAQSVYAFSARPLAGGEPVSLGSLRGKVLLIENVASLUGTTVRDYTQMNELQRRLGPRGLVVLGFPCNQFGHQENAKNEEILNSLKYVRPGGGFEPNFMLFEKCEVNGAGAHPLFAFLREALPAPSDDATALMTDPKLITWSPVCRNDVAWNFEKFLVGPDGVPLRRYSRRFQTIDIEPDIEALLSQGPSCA

Take `CCOc1ccc(S(=O)(=O)n2c(C)nc3ccccc32)cc1`: the Potency result in experiment [1], in experiment [2], in experiment [3], in experiment [4] and in experiment [5] was “inactive” each time.
On to `CCC(C)C(=O)OC1CC(C)C=C2C=CC(C)C(CCC(O)CC(O)CC(=O)O)C21` (stereo not drawn), for which the Potency entry in experiment [1], in experiment [2], in experiment [3], in experiment [4], in experiment [5] and in experiment [6] was “inactive” in each case.
Turning to `CO[C@H]1C[C@@H]2CC[C@@H](C)[C@@](O)(O2)C(=O)C(=O)N2CCCC[C@H]2C(=O)O[C@H]([C@H](C)C[C@@H]2CC[C@H](n3cnnn3)[C@H](OC)C2)CC(=O)[C@H](C)/C=C(\C)[C@@H](O)[C@@H](OC)C(=O)[C@H](C)C[C@H](C)/C=C/C=C/C=C/1C`, the Potency result in experiment [1], in experiment [2], in experiment [3], in experiment [4] and in experiment [5] was “inactive” each time.
As to `C[C@@H]1O[C@@H](O[C@H]2[C@H](OC(=O)[C@]34CCC(C)(C)C[C@H]3C3=CCC5[C@@]6(C)C[C@H](O)[C@H](O[C@@H]7O[C@H](CO)[C@@H](O[C@H]8OC[C@](O)(CO)[C@H]8O)[C@H](O)[C@H]7O)[C@@](C)(CO)C6[C@H](O)C[C@@]5(C)[C@]3(C)C[C@H]4O)OC[C@H](O)[C@@H]2O)[C@H](O)[C@H](O)[C@H]1O[C@@H]1OC[C@@H](O)[C@H](O[C@@H]2OC[C@](O)(CO)[C@H]2O)[C@H]1O` (stereo partly drawn), the results for the outcome in experiment [1], in experiment [2] and in experiment [3] were “inactive [at 9.52 µM]”, “inactive [at 9.73 µM]” and “inactive [at 11.6 µM]”, respectively. Also, the activity change, negative = thiol reactive in experiment [4] is 502% [at 11.5 µM].
As to `C/C=C/C=C/C(O)=C1\C(=O)[C@]2(C)C3C(C(=O)CC/C=C/C)=C(O)C4(C)C1[C@]1(C)O[C@@]4(O)[C@@]3(C)O[C@@]12O`, the Potency entry in experiment [1], in experiment [2], in experiment [3] and in experiment [5] was “inactive” each time. For the same molecule, the Potency in experiment [4] was 4.62 µM (active).
With `CC(=O)N1CCN(Cc2ccc([C@H](C)Nc3nccc(N4C(=O)OC[C@@H]4C(C)C)n3)cc2)CC1`, the Potency result in experiment [1], in experiment [2], in experiment [3], in experiment [4] and in experiment [5] was “inactive” in each case.
For the molecule `Cc1cc2c(c(=O)[nH]1)OC(C(O)CC(C)C)O2` (stereo not drawn), the Potency result in experiment [1], in experiment [2], in experiment [3], in experiment [4] and in experiment [5] was “inactive” each time.
For the molecule `C=C1CCC2C(C)(C)C(O)CCC2(C)C1CCC(C)CCO` (stereo not drawn), the Potency result in experiment [1], in experiment [2], in experiment [3] and in experiment [5] was “inactive” throughout. The Potency in experiment [4] is 16.5 µM (active).
Turning to `CC(=O)OC[C@@]12C(=O)C[C@@H](C)[C@]3(C[C@@H](c4ccoc4)O[C@H]3OC(C)=O)[C@H]1CCC[C@]21CO1`, the Potency entry in experiment [1], in experiment [2], in experiment [3], in experiment [4] and in experiment [5] was “inactive” in each case.
On to `CC(C)c1cc2c(c(O)c1O)[C@@]13CCCC(C)(C)[C@@H]1[C@H](OC3=O)C2=O`, for which the Potency entry in experiment [1], in experiment [2], in experiment [3] and in experiment [5] was “inactive” each time. The Potency in experiment [4] is 2.33 µM (active).
Consider `C[C@@H]1CCC2C(C)(C)[C@H](O)CC[C@]2(C)[C@@]12Cc1c(O)cc3c(c1O2)CNC3=O` (stereo partly drawn), for which the Potency entry in experiment [1], in experiment [2], in experiment [3], in experiment [4], in experiment [5] and in experiment [6] was “inactive” each time.
As to `C=CC(=O)Nc1cc(Nc2nccc(-c3c[nH]c4ccccc34)n2)c(OC)cc1N(C)CCN(C)C`, the Potency entry in experiment [1], in experiment [2], in experiment [3] and in experiment [5] was “inactive” in each case. For the same molecule, the Potency in experiment [4] is 1.68 µM (active).
`CCc1ccc(Cc2ccc3c(c2)[C@]2(OC3)O[C@H](CO)[C@@H](O)[C@H](O)[C@H]2O)cc1`: the Potency entry in experiment [1], in experiment [2], in experiment [3], in experiment [4], in experiment [5] and in experiment [6] was “inactive” in each case.
In the case of `COc1ccc([C@@]2(O)c3c(ccc(CC=C(C)C)c3O)NC(=O)[C@@H]2OC)cc1`, the Potency entry in experiment [1], in experiment [2], in experiment [3], in experiment [4], in experiment [5] and in experiment [6] was “inactive” each time.
Consider `CC[C@@](C)(Nc1ccnc(-c2c[nH]c3ncccc23)n1)C(=O)NCC(F)(F)F`, for which the Potency result in experiment [1], in experiment [2], in experiment [3], in experiment [4], in experiment [5] and in experiment [6] was “inactive” each time.
On to `CC(=O)OC1C(O)CC2(C)C(CCC(C)C23Cc2c(O)cc(CO)c(C=O)c2O3)C1(C)C` (stereo not drawn), for which the Potency result in experiment [1], in experiment [2], in experiment [3] and in experiment [4] was “inactive” each time.
Take `O=C(NOCC(O)CO)c1ccc(F)c(F)c1Nc1ccc(I)cc1F` (stereo not drawn): the Potency result in experiment [1], in experiment [2], in experiment [3], in experiment [4] and in experiment [5] was “inactive” throughout.
As to `OC/C=C/C=C/[C@H]1Cc2cc(O)cc(O)c2O1`, the Potency result in experiment [1], in experiment [2], in experiment [3] and in experiment [5] was “inactive” throughout. For the same molecule, the Potency in experiment [4] is 8.44 µM (active); in experiment [6], 18.9 µM (active).
Turning to `CC1(C)CCCC2(C)C1CC(=O)C13CC(CCC12)C(O)(CO)C3` (stereo not drawn), the Potency entry in experiment [1], in experiment [2], in experiment [3], in experiment [4], in experiment [5] and in experiment [6] was “inactive” in each case.
As for `COC1C(=O)CCC2(CO2)C1(O)C1(C)OC1CC=C(C)C` (stereo not drawn), the Potency entry in experiment [1], in experiment [2], in experiment [3] and in experiment [5] was “inactive” in each case. Besides, in experiment [4], the Potency is 11.9 µM (active).
Consider `CNC(=O)c1cc(Oc2ccc3nc(N[C@@H]4CCCC[C@H]4O)sc3c2)ccn1`, for which the Potency entry in experiment [1], in experiment [2], in experiment [4], in experiment [5] and in experiment [6] was “inactive” in each case. For the same molecule, in experiment [3], the Potency was 12 µM (active).
For the molecule `O=C(NCc1ccc(F)cc1)C(=O)c1c[nH]c2ccccc12`, the Potency result in experiment [1], in experiment [2], in experiment [3], in experiment [4] and in experiment [5] was “inactive” each time.
For `O=C(CCc1ccccc1)N1CCC(O)(Cn2cnc3cc(Cl)ccc3c2=O)CC1`, the Potency entry in experiment [1], in experiment [2], in experiment [3], in experiment [4] and in experiment [5] was “inactive” throughout.
`CC(=O)OC1/C(C)=C/C(=O)C(OC(C)=O)C(C)(C)/C=C/C(C)C(=O)C2(OC(C)=O)CC(C)C(OC(=O)c3ccccc3)C12` (stereo not drawn): the Potency entry in experiment [1], in experiment [2], in experiment [3], in experiment [4] and in experiment [5] was “inactive” throughout.
For the molecule `COC(=O)[C@H](O)[C@H]1C(C)(C)[C@H](OC(=O)C(C)C)[C@@]2(O)C(=O)[C@]1(C)C1CC[C@]3(C)C(CC(=O)O[C@H]3c3ccoc3)[C@]13O[C@@H]32` (stereo partly drawn), the Potency result in experiment [1], in experiment [2], in experiment [3], in experiment [4], in experiment [5] and in experiment [6] was “inactive” each time.
On to `Cc1ccc(-c2c(C(=O)CF)n(CCCO)c3ncnc(N)c23)cc1`, for which the Potency result in experiment [1], in experiment [2], in experiment [3], in experiment [4] and in experiment [5] was “inactive” in each case.
With `C=C1[C@H](OC(C)=O)[C@H]2[C@@H](OC(C)=O)[C@](C)(OC(C)=O)C[C@]2(OC(C)=O)C(=O)[C@H](C)/C=C/C(C)(C)C(=O)[C@H](OC(=O)C(C)C)[C@H]1OC(C)=O`, the Potency result in experiment [1], in experiment [2], in experiment [3], in experiment [4], in experiment [5] and in experiment [6] was “inactive” throughout.
